# Assay outcomes: PubChem, National Center for Advancing Translational Sciences (NCATS)
# Only some compounds are listed: those with a hit (about 4.6% of all), similar ones and a draw of the others.
# TR SRC2 fluor cs: Texas Red fluorescence interference in TRb-SRC2 counter-screen; TRb/SRC2 Texas Red total fluorescence interference; Potency, µM (titrated, usually from 106 µM), for inactives: top-dose fluorescence change, negative = quenching; hit rate 0.29% among 280,000; active means well fitted curve in either direction with a large enough effect; inconclusive means small, poorly fitted or top-dose-only effect; further: potency means the concentration at half of the fitted maximal effect
#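 Human TRb ligand-binding domain at 0.6 uM with 20 nM Texas Red SRC2 peptide in Tris buffer containing 1 uM T3 and 5% DMSO, incubated with compound 5 h at ambient temperature. Total fluorescence (555/632 nm) calculated as parallel + 2 × perpendicular.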
# TRb-SRC2 inh: inhibitors of human thyroid hormone receptor beta-SRC2 interaction; TRbeta-SRC2 peptide binding, fluorescence polarization; receptor liganded with 1 µM T3; hit rate 0.065% among 280,000; P10828; AID 1469; Potency, µM (titrated, usually from 106 µM), for the others: top-dose activity change, negative = inhibition, usual class: inhibitors;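 further: potency means the concentration at half of the fitted maximal effect; plate controls were bound peptide for no effect and peptide without receptor for full effect; nearly all actives have a fitted effect of over 50% in size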
# Target sequence (P10828 whole entry, looked up): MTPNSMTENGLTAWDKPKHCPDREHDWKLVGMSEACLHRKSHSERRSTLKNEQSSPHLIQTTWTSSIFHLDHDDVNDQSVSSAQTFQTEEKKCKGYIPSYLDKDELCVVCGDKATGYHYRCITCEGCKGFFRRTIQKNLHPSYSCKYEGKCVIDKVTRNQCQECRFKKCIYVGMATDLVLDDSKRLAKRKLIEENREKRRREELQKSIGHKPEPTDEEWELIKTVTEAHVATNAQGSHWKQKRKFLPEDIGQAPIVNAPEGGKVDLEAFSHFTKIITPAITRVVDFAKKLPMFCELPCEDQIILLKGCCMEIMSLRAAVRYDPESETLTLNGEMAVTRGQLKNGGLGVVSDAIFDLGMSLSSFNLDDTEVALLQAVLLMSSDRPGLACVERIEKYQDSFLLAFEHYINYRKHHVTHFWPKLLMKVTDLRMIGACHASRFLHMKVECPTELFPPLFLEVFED
#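 Each compound concentration gave % activity, normalized to unbound and bound Texas Red SRC2 controls, from polarization read after 5 hr ambient incubation with T3-loaded human TRb LBD.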
# Tau fluor cs: counter-screen for tau fibril formation inhibitors. tau K18 P301L Alexa594 fluorescence, heparin fibrillization. Potency, µM (top dose mostly 57.7 µM), for the others: top-dose activity change, negative = decrease. hit rate 0.93% among 280,000. AID 1463; further: potency means the concentration at half of the fitted maximal effect; nearly all actives have a fitted effect of over 55% in size
#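 Human tau K18 P301L (15 uM unlabeled, 0.24 uM Alexa 594-labeled) in 100 mM sodium acetate pH 7 with 20 uM heparin, 6 hr at 37 C. ThT 30 uM added, 1 hr ambient; Alexa 594 FP and total fluorescence read at 555/632 nm.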
# Tau fibril ThT: tau fibrillization inhibition (ThT binding); Potency, µM (titrated, usually from 57.4 µM), for inactives: top-dose activity, negative = inhibition, most hits filed as inhibitors; hit rate 2.1% among 270,000; AID 1460; recombinant tau K18 P301L, heparin-induced fibrillization, ThT fluorescence; further: potency means the concentration at half of the fitted maximal effect; nearly all actives have a fitted effect of over 55% in size
# Target sequence (P10636 561-689 P618L limits assumed): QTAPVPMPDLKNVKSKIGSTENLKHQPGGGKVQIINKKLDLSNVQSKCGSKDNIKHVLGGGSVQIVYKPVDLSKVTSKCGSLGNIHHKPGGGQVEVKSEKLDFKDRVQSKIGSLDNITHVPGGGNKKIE
#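 ThT emission at 510 nm, taken 1 hr after adding 30 uM dye, quantifies aggregates formed when 20 uM heparin acts on human tau K18 P301L for 6 hr at 37 C.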
# PNC inhibitor: blocks assembly of the perinucleolar compartment. hit rate 3.1% among 140,000. PC3M PTB-GFP, PNC prevalence imaging, 16 h; stronger effect = lower value. activity change (PNC), negative = inhibition, % at 10 µM;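 active means readout at or below -70, meaning at least 70% loss of cells showing the perinucleolar compartment, a nuclear body marking cancer cells; inconclusive means readout between -30 and a set limit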;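 further: plate controls were DMSO wells for no effect and camptothecin positive control wells for full effect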
#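 PC3M cells stably expressing PTB-GFP, 750–1000 cells/well, treated 16 h at 37 °C with compound (23 nl of library stock), in duplicate. After paraformaldehyde fixation and Hoechst stain, imaged at 20x; PNC prevalence scored by image analysis.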
# Tau fibril FP: blocks human tau fibril formation measured by polarization. P10636. K18 P301L tau heparin fibrillization, Alexa594 FP, 6 h. Potency, µM (series often up to 57.7 µM), without a hit: at the top dose activity, negative = inhibition, hits mostly inhibitors. hit rate 0.39% among 280,000. AID 1468; further: potency means the concentration at half of the fitted maximal effect; nearly all actives have a fitted effect of over 55% in size
#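 FP of Alexa 594-tau after heparin (20 uM) induction. Substrate: human K18 P301L, 15 uM unlabeled, 0.24 uM labeled. Buffer 100 mM sodium acetate pH 7. 6 hr, 37 C.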
# The depositor's hits bear a star; ? = inconclusive; . = no result shown; [ ] = dose if it differs, or a comment. Unless noted, the call rests on the fitted dose curve; in most records, active means well fitted curve in the direction sought with a large enough effect; inconclusive means small, poorly fitted or top-dose-only effect, or another doubt; inactive means no such curve, though single readings can be large; an effect the other way counts as inactive or inconclusive. Unless noted, on the % scale 0 is the no-effect control and ±100 the full control effect.
SMILES,TR SRC2 fluor cs,TRb-SRC2 inh,Tau fluor cs,Tau fibril ThT,PNC inhibitor,Tau fibril FP
CCOc1ccc(NC(=NCc2ccc3c(c2)OCO3)SC2CC(=O)N(c3ccc(OCC)cc3)C2=O)cc1 (stereo not given),-1%,6%,?,-4%,125,-14%
CCN1CC=C2C(C#N)=C(N)C(C#N)(C#N)C(c3cc(Cl)ccc3Cl)C2C1 (stereo not given),9%,-14%,-25%,13µM*,-20,?
CCOc1cc2[nH]c(=O)n(Cc3cccc(OC)c3)c(=O)c2cc1OCC,-1%,-2%,-16%,-5%,10,-15%
CCCOc1ccc(CSC(=N)N)cc1C(=O)OC,1%,-4%,-11%,-7%,.,1%
CCN(CC)S(=O)(=O)c1ccc(N2CCOCC2)c(NC(=O)c2ccccc2F)c1,-4%,-5%,-21%,-11%,.,5%
NS(=O)(=O)c1ccc(N/N=C/c2ccc(O)cc2O)c([N+](=O)[O-])c1,-8%,2%,?,2.2µM*,.,-2%
Cc1noc(C)c1S(=O)(=O)N1CCN(c2ccccc2)CC1,2%,-15%,-2%,2%,?,-1%
O=C1C(=C2CCCCC2)SC(=S)N1Cc1ccco1,0%,-1%,-21%,25µM*,41,?
CC(=O)N(C1=C(Cl)C(=O)c2ccccc2C1=O)C1CCCCC1,-3%,2%,?,4µM*,.,-14%
Cc1cc(C)n2nc(N)c(N=Nc3cccc(Cl)c3)c2n1,-6%,9%,-7%,?,?,2%
COc1ccc(NCc2cc3cc4c(cc3n(CC(=O)Nc3ccc(C)cc3)c2=O)OCO4)cc1,-2%,-2%,22µM*[quencher],-22%,.,?
Cc1ccc(C(=O)NC2=NC(c3ccc(C)cc3)CC(=O)N2)cc1 (stereo not given),251µM*[quencher],-24%,7%,5%,.,-3%
O=C(Cc1cccs1)Nc1cccc(-c2nc3cc4ccccc4cc3[nH]2)c1,-2%,8%,14µM*[quencher],?,-16,28µM*
O=C(O)COc1ccccc1/C=N/NC(=O)CSc1nnc(SCc2cccc3ccccc23)s1,-2%,-5%,8%,.,.,3%
Cc1ccccc1OCc1ccc(-c2nc(C#N)c(N3CCN(c4ccccc4)CC3)o2)o1,4µM*[quencher],-14%,-19%,-5%,.,-3%
Cc1c(Cl)cccc1Nc1sc(C(=O)c2ccccc2)c(N)c1S(=O)(=O)c1ccccc1,-1%,-6%,-17%,-9%,.,?
COc1ccccc1NC(=O)c1csc(-n2nc(C)cc2C(F)(F)F)n1,3%,2%,-2%,-12%,-9,1%
Cc1nc(NC(=O)C2CC3CCCC(C2)C3=O)sc1C (stereo not given),-1%,-5%,1%,-1%,-122*,-1%
CCOc1ccc(Br)cc1CNCCN1CCOCC1,-3%,4%,7%,-1%,19,4%
CCc1cc2c(=O)c(-c3ccc4c(c3)OCCO4)coc2cc1OS(C)(=O)=O,-2%,9%,-29%,-17%,13,-8%
CC1(C)CC(=O)C(CC2=C(O)CC(C)(C)CC2=O)C(=O)C1,-2%,-11%,-22%,14µM*,-6,28µM*
CN1c2ccsc2C(O)=C(C(=S)Nc2ccc(F)c(Cl)c2)S1(=O)=O,-3%,12%,?,20µM*,-17,?
CCCC(=O)OCC(=O)Nc1ccc(N=Nc2ccccc2)cc1,-2%[53 µM],-1%[53 µM],?,10µM*,19,?
CC1=NN(c2ccccc2)C(=O)/C1=C\C=C1/N(C)c2ccccc2C1(C)C,-1%,-2%,?,2.2µM*,-25,?
COc1ccc(/C=C2\Sc3ccc(C(=O)NCc4cccnc4)cc3N(C)C2=O)cc1OC,-7%,1%,?,?,.,-3%
SMILES,TR SRC2 fluor cs,TRb-SRC2 inh,Tau fluor cs,Tau fibril ThT,PNC inhibitor,Tau fibril FP
CCOc1ccc(CCNC(=O)Cn2cccc2C(=O)c2ccccc2)cc1OCC,11%,6%,7%,9%,?,4%
Cc1nn(CC(O)Cn2cnc3c2c(=O)n(C)c(=O)n3C)c(C)c1Br (stereo not given),-1%,-5%,-5%,-10%,28,-5%
OC[C@H]1O[C@@H](n2cnc3c(NC4CCCC4)ncnc32)[C@H](O)[C@@H]1O,-4%,-1%,-5%,-7%,-115*,3%
NC(=O)CC(NC(=O)c1ccccc1)c1ccc(NCCc2cccc(F)c2)c([N+](=O)[O-])c1 (stereo not given),-1%,0%,-26%,16µM*,.,-4%
Cc1ccc(C(=O)Nc2ccc(C)c(S(=O)(=O)Nc3ccccc3Cl)c2)s1,-2%,3%,?,5%,?,?
COc1ccc(Br)cc1/C=N/Nc1cccc(C(=O)O)c1,-6%,7%,-25%,?,17,0%
O=c1c(N2CCN(c3ccc(F)cc3)CC2)csc2ccc(F)cc12,1%,7%,?,5µM*,.,?
NNc1nnc2c3cc(F)ccc3n(Cc3ccccc3)c2n1,0%,-3%,-23%,?,.,-12%
CC1CC(C)CN(C(=O)COc2ccc(-c3nnco3)cc2)C1 (stereo not given),-1%,0%,-7%,-11%,?,1%
Cc1cc(C)c2cc(CN(CCO)C(=O)NC3CCCCC3)c(=O)[nH]c2c1,-1%,-1%,-1%,.,.,7%
COc1cc(/C=N/Nc2ccc3ccccc3c2)ccc1OC(=O)c1ccco1,-1%,-1%,13µM*[quencher],13µM*,?,-8%
CCN(CC)c1ccc(/C=N/Nc2ccccc2)c(O)c1,10%,-21%,?,25µM*,-25,?
CCCc1cc(=O)[nH]c(SCC(=O)c2c(N)n(C)c(=O)n(C)c2=O)n1,-3%,2%,2%,-8%,-10,-1%
O=C(NCCc1ccncc1)Nc1ccccc1,-2%,5%,2%,-4%,-100*,3%
COc1ccccc1Nc1ccc([N+](=O)[O-])cc1N,-1%,-9%,?,14µM*,9,13%
Cc1cc(C)c(O)c(N)c1,-3%,-3%,-25%,22µM*,.,-17%
CCOc1ccccc1NC(=O)CSc1nnnn1Cc1ccccc1,-1%,1%,1%,1%,-82*,4%
Cc1cc(N/N=C/c2ccc(Cl)cc2Cl)nc(NCc2ccccc2)n1,1%,4%,-29%,?,-14,-11%
O=c1ccc(Oc2nc(N3CCCCC3)nc(N3CCCCC3)n2)n[nH]1,-1%,-12%,-10%,-11%,-100*,-4%
COC(=O)c1ccc(C#CC(NP(=O)(c2ccccc2)c2ccccc2)c2ccccc2)cc1 (stereo not given),-17%,-7%,-12%,-17%,.,4%
O=C(Nc1ccc([N+](=O)[O-])cc1)Nc1ccc2[nH]c(=O)[nH]c2c1,-35%,41%,8.9µM*[quencher],8.9µM*,.,23%
Cc1ccccc1CSCC(=O)NC(=O)NCc1ccco1,1%,12%,-7%,-10%,-95*,-2%
